Experimental data taken from PubChem BioAssay (NCI).
Compounds without any hit were thinned out: in the full panel of roughly 83,000, 20% have a hit.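 Interpretation: 100, growth as untreated; towards 0, rising growth inhibition; 0, no net growth; 0 to -100, cell death. Compounds scoring below 10 were considered active.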 The source made the active and inactive calls.

These molecules were tested on MDA-MB-468 breast (assay: NCI-60 one-dose screen, 48 h (100 = growth as untreated, 0 = no growth, -100 = all killed)). Conditions: 10 µM unless noted.

Structure (SMILES)	growth
C=C[Se]CC(=O)/C=C/c1ccccc1	85.6% (inactive)
O=C1NC2(CCNCC2)Nc2ccccc21	98.8% (inactive)
NC1CC2CCCCC2CC1(O)c1ccccc1 (stereo not given)	98.2% (inactive)
C#Cc1ccc2c(c1)C(c1ccccc1)=NCC(=O)N2C	20.8% (inactive)
NNc1ccccc1	109% (inactive)
Cc1cc(C)cc(Nc2nc3c(s2)CC[C@@]2(C)C3=CC[C@@H]3[C@@H]2CC[C@]2(C)C(=O)CC[C@@H]32)c1	57.9% (inactive)
CC1([N+](=O)[O-])COP(=O)(Nc2ccc(F)cc2)OC1 (stereo not given)	110% (inactive)
COc1cc2c(O[C@@H]3OC[C@H](O)[C@H](O)[C@H]3O)c3c(c(-c4ccc5c(c4)OCO5)c2cc1OC)C(=O)OC3	59.3% (inactive)
CC(=O)N1N=C(c2ccccc2)CC1c1sc(N(CCCl)CCCl)nc1Cl (stereo not given)	92.6% (inactive)
CC(=O)Oc1ccccc1C(=O)NCCC[Se]C#N	19% (inactive)
